# From PubChem BioAssay (Tox21)
# Records with an inconclusive call do not appear. Values without a mark were called inactive. Activity calls are given as the source filed them. Calls follow the shape of the dose curve; as a rule, active = well fitted activation curve with a large enough effect in the repeat runs; inconclusive = weak or mixed curves; inactive = flat fitted curve, though single readings scatter.
# Test: Caspase-3/7 induction in HepG2 cells by small molecules, qHTS assay (AID 1346978); also: nearly all actives have a fitted effect of over 15% in size
# Conditions: HepG2 caspase-3/7 activation, Caspase-Glo luminescence, 17 h; series mostly up to 92.4 µM; caspase activation: at the top concentration
# From the text: National Center for Advancing Translational Sciences [NCATS] NIH Chemical Genomics Center [NCGC] U.S. Environmental Protection Agency [EPA] National Institutes of Environmental Health Sciences [NIEHS] National Toxicology Program [NTP] Assay overview: Apoptosis is a process of programmed cell death and plays a central role in the development of multicellular organisms. It is a highly regulated process and induces cell death by activating caspases, which are the members of cysteine aspartic acid-specific protease (caspase) family. Caspases involved in apoptosis are classified by their mechanism of action as initiator caspases (caspase-2, -8, -9 and -10) and executioner caspases (caspase-3, -6, and -7). Inhibition of apoptosis results in number of cancers, autoimmune diseases, inflammatory diseases and viral infection. To identify small molecule compounds that induce apoptosis, a homogeneous, luminescent Caspase-Glo 3/7 assay was used. Wild type HepG2 cells were used to screen Tox21 libraries for identifying caspase-3/7 activity inducers.
# Assay Protocol Summary: HepG2 cells were dispensed at 2,000 per well in 5uL of culture medium into white solid bottom 1536-well plates (Corning Life Sciences, Corning, NY) using a Multidrop Combi (Thermo Scientific, Waltham, MA) dispenser. The assay plates were incubated at 37 C and 5% CO2 for 5hr, and then 23nL of compounds dissolved in DMSO and positive control were transferred using a Pintool station (Wako, San Diego, CA). The assay plates were incubated at 37C and 5% CO2 for 17hr. For caspase-3/7 activity read, 4uL of Caspase-Glo 3/7 reagent (Promega Corporation, Madison, WI) was added to each well of the assay plates using Flying Reagent Dispenser (FRD, Aurora Discovery, San Diego, CA) and incubated the assay plates at room temperature for 30min. The luminescence signal was quantified using a ViewLux plate reader (Perkin Elmer, Shelton, CT).
# % is scaled to controls: 0 for no effect and ±100 for the full control effect; potency is read from the fitted curve at half-maximal effect.
SMILES,caspase activation,Potency
C=CC(=O)OCC(O)COc1ccccc1 (stereo not given),-0.255%,
Clc1nc2ccccc2s1,0.411%,
CC(=O)O[C@@H]1C[C@@H]2CC[C@@]1(C)C2(C)C,1.51%,
COC(=O)[C@]1(C)CCC[C@@]2(C)[C@H]1CC=C1C=C(C(C)C)CC[C@@H]12,-0.924%,
Cc1ccc(-n2[nH]c(C)c(N=Nc3cccc(-c4cccc(C(=O)O)c4)c3O)c2=O)cc1C,-2.71% [at 42.5 µM],
CC(C)(C)c1cc(CCC(=O)NCCCCCCNC(=O)CCc2cc(C(C)(C)C)c(O)c(C(C)(C)C)c2)cc(C(C)(C)C)c1O,0.478%,
CCC(=O)CC(C)CC (stereo not given),1.2% [at 0.349 µM],
O[C@@H](c1cc(C(F)(F)F)nc2c(C(F)(F)F)cccc12)[C@H]1CCCCN1,,26.6 µM (active)
Cc1cccc(Br)c1,0.433%,
Cc1cc(=O)[nH]c(=O)[nH]1,-1.14%,
CCCCCCC(C)Nc1ccc(Nc2ccccc2)cc1 (stereo not given),0.114%,
CCCCCCCC/C=C\CCCCCCCC(=O)NCc1ccc(O)c(OC)c1,-0.0498% [at 42.5 µM],
CCCCCCCCCCCCCOP(=O)(O)O,-0.64%,
CC(=O)C=O,0.598%,
CCCCCCCCCCCCCCCCCO,0.39% [at 19 µM],
Clc1ccccc1CN1CCc2sccc2C1,0.224% [at 42.5 µM],
O=C1NC2CCCCN2C12CCN(CCCN1c3ccccc3CCc3ccc(Cl)cc31)CC2 (stereo not given),,29.8 µM (active)
Oc1ccc(-c2ccccc2)c(Cl)c1,9.74%,
C=CC(=O)OCCC#N,-1.39%,
CC(=O)Nc1ccc(O)cc1,,inactive

SMILES,caspase activation,Potency
CC(C)(C)c1n[nH]c(=O)n(N)c1=O,-0.751%,
COC(=O)CC(C)CCC=C(C)C (stereo not given),-0.0057%,
COc1cc(C(=O)NS(=O)(=O)c2ccccc2C)ccc1Cc1cn(C)c2ccc(NC(=O)OC3CCCC3)cc12,0.0342% [at 42.5 µM],
O=C(c1ccccc1)c1cc(Cl)ccc1O,3.73%,
CCCCN(C)C,0.429%,
CC(C)OC(=O)c1cc(C(=O)OC(C)C)cc([N+](=O)[O-])c1,0.0264%,
CN1[C@@H]2CC[C@H]1CC(OC(=O)C(CO)c1ccccc1)C2 (stereo not given in full),0.246%,
CCCC(O)C(O)CO (stereo not given),0.497%,
O=C=NCc1cccc(CN=C=O)c1,-0.106% [at 19 µM],
COc1cccc(CCc2ccccc2OCC(CN(C)C)OC(=O)CCC(=O)O)c1 (stereo not given),5.09% [at 42.5 µM],
C(=C/c1ccccc1)/c1ccccc1,0.114%,
COC(=O)NCCC[Si](OC)(OC)OC,2.32%,
CO[Si](CCCNCCNCCN)(OC)OC,1.39%,
CCN=c1cc2oc3cc(NCC)c(C)cc3c(-c3ccccc3C(=O)OCC)c-2cc1C,,27.3 µM (active)
O=C(O)c1cccc(Cl)n1,0.316%,
CCCCCCOc1cc(C)c(O)c(C)c1C,,49.2 µM (active)
CCCCCCCCC(C)=O,0.112%,
S=P(N1CC1)(N1CC1)N1CC1,-2.36%,
CCCC(CC)CCCCCCCN (stereo not given),3.71%,
CCCCCCCCCCCCCCCC,-0.775%,
